Assay results as given in PubChem BioAssay (EPA / NIEHS).
Records with an inconclusive call do not appear. Calls of active or inactive are those of the source. How the source made its calls, unless noted: active means hit-call score of the fitted dose curve at least 0.9, where 1 is the maximum; inactive means score below 0.9.

Experiments:
[1] = molecular target: Retinoic acid receptor RXR-alpha (Homo sapiens) (UniProt P19793); assay: ATG_RXRa_TRANS: Attagene TRANS-FACTORIAL HepG2 Assay for human Retinoid X Receptor alpha (RXRa) (AID 2283012; active means hit-call score of the fitted dose curve at least 0.9, where 1 is the maximum)
How it was run: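 Transient transfection of human HepG2 with multiple GAL4-UAS reporter constructs; 24 h compound exposure; total RNA isolated, reverse-transcribed, PCR-amplified, 6-FAM labelled, HpaI-cut, resolved by capillary electrophoresis. Positive-direction fit versus DMSO.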

[2] = molecular target: human Retinoid X Receptor beta (RXRb), RXRB (gene 6257) (UniProt P28702); assay: ATG_RXRb_TRANS: Attagene TRANS-FACTORIAL HepG2 Assay for human Retinoid X Receptor beta (RXRb) (AID 2283013; active means hit-call score of the fitted dose curve at least 0.9, where 1 is the maximum)
How it was run: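 Transfect HepG2 with GAL4-UAS multi-reporter constructs (chimeric NR-Gal4, TRANS format); dose compound 24 h; isolate RNA, RT-PCR, FAM primer extension, HpaI digest; quantify by capillary electrophoresis; positive direction vs DMSO.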

[3] = molecular target: human Thyroid Receptor alpha (THRa1), THRA (gene 7067) (UniProt P10827); assay: ATG_THRa1_TRANS: Attagene TRANS-FACTORIAL HepG2 Assay for human Thyroid Receptor alpha (THRa1) (AID 2283014; active means hit-call score of the fitted dose curve at least 0.9, where 1 is the maximum)
How it was run: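 HepG2 cells transiently transfected with multiplexed GAL4-UAS reporter units for exogenous chimeric THRa1-Gal4; reporter mRNA measured 24 h after dosing by RT-PCR, 6-FAM labelling, HpaI digestion and capillary electrophoresis. Gain-of-signal fitted versus DMSO baseline.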

[4] = read-out: E-selectin (Homo sapiens) (UniProt P16581); assay: BSK_3C_Eselectin: BioMAP Diversity Plus: 3C Assay for Eselectin Biomarker Activity (AID 2283015); conditions: primary human endothelial cells (HUVEC); actives raise or lower the signal
How it was run: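 Primary human umbilical vein endothelial cells (3C system) were dosed with chemical and cell-surface E-selectin measured by ELISA 24 h later. Bidirectional curve fitting used DMSO as negative control and baseline.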

[5] = read-out: Interleukin-1 alpha (IL1a), IL1A (gene 3552); assay: BSK_BE3C_IL1a: BioMAP Diversity Plus: BE3C Assay for Interleukin-1 alpha (IL1a) Biomarker Activity (AID 2283016); conditions: primary human bronchial epithelial cells; actives raise or lower the signal
How it was run: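 BE3C primary human bronchial epithelium; cpd 24 h; IL-1a by ELISA; bidirectional fit vs DMSO; parallel SRB (0.1% SRB, 10% TCA fix, 560 nm) for cytotoxicity.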

[6] = read-out: Monocyte Chemoattractant Protein-1 (MCP1), CCL2 (gene 6347); assay: BSK_3C_MCP1: BioMAP Diversity Plus: 3C Assay for Monocyte Chemoattractant Protein-1 (MCP1) Biomarker Activity (AID 2283017); conditions: primary human endothelial cells (HUVEC); actives raise or lower the signal
How it was run: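 Primary human umbilical vein endothelial cells (3C system) were exposed to test chemical for 24 h, after which MCP-1 was quantified by ELISA. Activity was fitted bidirectionally against DMSO as negative control and baseline.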

[7] = read-out: Monocyte Chemoattractant Protein-1 (MCP1), CCL2 (gene 6347); assay: BSK_4H_MCP1: BioMAP Diversity Plus: 4H Assay for Monocyte Chemoattractant Protein-1 (MCP1) Biomarker Activity (AID 2283018); conditions: primary human endothelial cells (HUVEC); actives raise or lower the signal
How it was run: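 ELISA read-out of MCP-1 from human vascular endothelial primary cells taken at 24 hours after compound exposure. Activity was fitted in both directions relative to DMSO, which served as negative control.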

[8] = read-out: Human Leukocyte Antigen - DR isotype (HLADR), HLA-DRA (gene 3122); assay: BSK_3C_HLADR: BioMAP Diversity Plus: 3C Assay for Human Leukocyte Antigen - DR isotype (HLADR) Biomarker Activity (AID 2283019); conditions: primary human endothelial cells (HUVEC); actives raise or lower the signal
How it was run: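 Primary human umbilical vein endothelial cells (3C system) were dosed with compound and cell-surface HLA-DR was quantified by ELISA at 24 h. Activity was fitted bidirectionally against DMSO as negative control and baseline.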

[9] = read-out: Interleukin-8 (IL8), CXCL8 (gene 3576); assay: BSK_3C_IL8: BioMAP Diversity Plus: 3C Assay for Interleukin-8 (IL8) Biomarker Activity (AID 2283020); conditions: primary human endothelial cells (HUVEC); actives raise or lower the signal
How it was run: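 ELISA read-out of IL-8 from human umbilical vein endothelium, measured 24 h after chemical dosing. Activity is expressed relative to DMSO negative control, with both increases and decreases fitted.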

[10] = molecular target: human Vitamin D Receptor (VDR), VDR (gene 7421) (UniProt P11473); assay: ATG_VDR_TRANS: Attagene TRANS-FACTORIAL HepG2 Assay for human Vitamin D Receptor (VDR) (AID 2283022; active means hit-call score of the fitted dose curve at least 0.9, where 1 is the maximum)
How it was run: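 HepG2 cells were transiently transfected with multiple GAL4-UAS reporter units, so signal reflects exogenous chimeric receptor-Gal4 activity. After 24 h compound exposure, reporter mRNA was measured by RT-PCR, fluorescent labelling and capillary electrophoresis, fitted for gain of signal versus DMSO.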

[11] = BSK_3C_SRB: Viability Assessment in the BioMAP Diversity Plus: 3C Assay (AID 2283023); conditions: primary human endothelial cells (HUVEC);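 further: fitted both ways against DMSO so a hit may be signal rise or drop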
How it was run: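 Primary human umbilical vein endothelial cells in the 3C system were read 24 h after compound dosing. Total protein was stained with 0.1% sulforhodamine B after 10% TCA fixation and read at 560 nm, with bidirectional fitting against DMSO as baseline.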

[12] = read-out: Matrix Metallopeptidase 1 (MMP1), MMP1 (gene 4312); assay: BSK_BE3C_MMP1: BioMAP Diversity Plus: BE3C Assay for Matrix Metallopeptidase 1 (MMP1) Biomarker Activity (AID 2283024); conditions: primary human bronchial epithelial cells; actives raise or lower the signal
How it was run: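 Human bronchial epithelial cells (BE3C system) exposed to compound for 24 h; MMP1 then quantified by ELISA. Activity was fitted in both directions relative to DMSO.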

[13] = BSK_3C_Vis: BioMAP Diversity Plus: 3C Assay for Morphology Visualization (AID 2283025); conditions: primary human endothelial cells (HUVEC);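 further: fitted both ways so gain or loss versus DMSO counts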;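 on AC50: light microscopy image of cell morphology used as background control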
How it was run: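 Chemicals were added to primary human umbilical vein endothelium, cells were incubated 24 h, and morphology was then visualized by light microscopy. Gain or loss of signal was fitted bidirectionally relative to DMSO.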

[14] = BSK_4H_SRB: Viability Assessment in the BioMAP Diversity Plus: 4H Assay (AID 2283027); conditions: primary human endothelial cells (HUVEC);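 further: cells exposed to compound for 24 h before staining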;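 on AC50: curves fitted both ways versus DMSO so AC50 may be loss or gain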
How it was run: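 Human umbilical vein endothelial cells, 24 h after chemical dosing; total protein measured by 0.1% sulforhodamine B staining after 10% TCA fixation, read at 560 nm. Bidirectional fitting against DMSO.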

[15] = BSK_BE3C_SRB: Viability Assessment in the BioMAP Diversity Plus: BE3C Assay (AID 2283028); conditions: primary human bronchial epithelial cells
How it was run: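 Human primary bronchial epithelial cells were exposed to test chemicals for 24 h. Total protein in parallel cultures was then measured by staining with 0.1% sulforhodamine B after 10% TCA fixation, with absorbance read at 560 nm. Activity was fitted bidirectionally against DMSO.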

[16] = read-out: Thrombomodulin, THBD (gene 7056); assay: BSK_3C_Thrombomodulin: BioMAP Diversity Plus: 3C Assay for Thrombomodulin Biomarker Activity (AID 2283029); conditions: primary human endothelial cells (HUVEC); actives raise or lower the signal
How it was run: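 Read-out is ELISA of thrombomodulin on human umbilical vein endothelium 24 h after chemical dosing. Gain or loss of signal is scored relative to DMSO. Overt cytotoxicity is checked in parallel cultures by sulforhodamine B staining.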

[17] = read-out: Urokinase-type plasminogen activator receptor (uPAR), PLAUR (gene 5329); assay: BSK_4H_uPAR: BioMAP Diversity Plus: 4H Assay for Urokinase-type plasminogen activator receptor (uPAR) Biomarker Activity (AID 2283030); conditions: primary human endothelial cells (HUVEC); actives raise or lower the signal
How it was run: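 Primary human umbilical vein endothelial cells were exposed to chemical for 24 h before cell-surface uPAR was quantified by ELISA. Activity was fitted bidirectionally against the DMSO negative control baseline.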

[18] = read-out: Pselectin, SELP (gene 6403); assay: BSK_4H_Pselectin: BioMAP Diversity Plus: 4H Assay for Pselectin Biomarker Activity (AID 2283026); conditions: primary human endothelial cells (HUVEC); actives raise or lower the signal
How it was run: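 ELISA read-out of P-selectin on human umbilical vein endothelium after 24 h of dosing. Values derive from bidirectional fitting relative to DMSO. Parallel SRB protein staining flagged overt cytotoxicity.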

[19] = read-out: Monokine induced gamma interferon (MIG), CXCL9 (gene 4283); assay: BSK_3C_MIG: BioMAP Diversity Plus: 3C Assay for Monokine induced gamma interferon (MIG) Biomarker Activity (AID 2283021); conditions: primary human endothelial cells (HUVEC); actives raise or lower the signal;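 on AC50: MIG protein level measured by immunoassay in the treated endothelial cultures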
How it was run: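 Read-out is ELISA detection of MIG on human umbilical vein endothelial cells, taken 24 h after dosing. Gain or loss of signal was scored relative to DMSO controls using bidirectional curve fitting.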

[20] = molecular target: human RAR-related Orphan Receptor gamma (RORg), RORC (gene 6097) (UniProt P51449); assay: ATG_RORg_TRANS: Attagene TRANS-FACTORIAL HepG2 Assay for human RAR-related Orphan Receptor gamma (RORg) (AID 2283011; active means hit-call score of the fitted dose curve at least 0.9, where 1 is the maximum)
How it was run: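 Readout: reporter transcript induction (RT-PCR, fluorescent primer extension, capillary electrophoresis) after 24 h compound exposure of transiently transfected HepG2 cells carrying a RORg-Gal4 chimera and GAL4-UAS reporters; DMSO served as baseline, with increasing signal fitted.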

Measured: AC50

human Vitamin D Receptor (VDR), VDR (gene 7421), sequence (P11473 whole entry, looked up, the tested form may be a part): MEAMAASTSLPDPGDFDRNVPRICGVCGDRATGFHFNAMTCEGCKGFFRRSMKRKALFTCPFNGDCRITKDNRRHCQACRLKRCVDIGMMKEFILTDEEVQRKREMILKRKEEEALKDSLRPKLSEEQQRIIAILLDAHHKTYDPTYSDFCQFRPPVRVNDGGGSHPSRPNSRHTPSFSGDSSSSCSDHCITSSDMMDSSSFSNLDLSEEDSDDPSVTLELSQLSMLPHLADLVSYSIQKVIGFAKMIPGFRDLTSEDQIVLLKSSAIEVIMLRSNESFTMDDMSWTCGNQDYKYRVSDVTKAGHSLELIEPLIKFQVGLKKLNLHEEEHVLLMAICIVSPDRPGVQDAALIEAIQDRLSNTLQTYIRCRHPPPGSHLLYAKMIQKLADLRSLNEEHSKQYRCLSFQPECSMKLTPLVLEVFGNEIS
Retinoic acid receptor RXR-alpha (Homo sapiens), sequence (P19793 whole entry, looked up, the tested form may be a part): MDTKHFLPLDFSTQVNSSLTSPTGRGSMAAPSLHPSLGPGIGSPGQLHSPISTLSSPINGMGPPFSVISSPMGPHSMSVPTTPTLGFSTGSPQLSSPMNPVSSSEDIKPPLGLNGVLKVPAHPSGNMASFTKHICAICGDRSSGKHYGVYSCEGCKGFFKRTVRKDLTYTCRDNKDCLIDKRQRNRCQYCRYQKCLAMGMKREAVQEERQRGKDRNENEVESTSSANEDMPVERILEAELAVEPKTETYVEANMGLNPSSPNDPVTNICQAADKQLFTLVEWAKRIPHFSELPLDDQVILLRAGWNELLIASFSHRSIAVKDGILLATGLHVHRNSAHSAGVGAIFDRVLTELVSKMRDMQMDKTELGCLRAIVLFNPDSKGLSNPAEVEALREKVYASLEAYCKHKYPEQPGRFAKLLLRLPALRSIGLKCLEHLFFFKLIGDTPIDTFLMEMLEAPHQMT
E-selectin (Homo sapiens), sequence (P16581 whole entry, looked up): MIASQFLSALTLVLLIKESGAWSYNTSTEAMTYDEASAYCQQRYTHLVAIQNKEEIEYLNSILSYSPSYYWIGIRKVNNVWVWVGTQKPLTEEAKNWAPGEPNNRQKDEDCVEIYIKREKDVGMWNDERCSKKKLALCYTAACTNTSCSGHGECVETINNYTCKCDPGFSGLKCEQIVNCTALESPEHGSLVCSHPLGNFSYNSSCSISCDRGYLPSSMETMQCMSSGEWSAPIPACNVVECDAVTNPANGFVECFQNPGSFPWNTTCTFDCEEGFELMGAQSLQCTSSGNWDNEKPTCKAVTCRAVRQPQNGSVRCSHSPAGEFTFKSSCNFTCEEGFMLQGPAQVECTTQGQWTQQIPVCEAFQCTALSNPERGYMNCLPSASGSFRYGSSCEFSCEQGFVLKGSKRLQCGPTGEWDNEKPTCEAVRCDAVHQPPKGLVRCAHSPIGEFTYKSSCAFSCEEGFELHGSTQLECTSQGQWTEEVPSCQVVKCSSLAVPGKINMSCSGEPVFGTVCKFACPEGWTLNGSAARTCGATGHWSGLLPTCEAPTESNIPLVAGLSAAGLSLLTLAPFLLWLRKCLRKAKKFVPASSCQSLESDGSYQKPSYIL
human Retinoid X Receptor beta (RXRb), RXRB (gene 6257), sequence (P28702 whole entry, looked up, the tested form may be a part): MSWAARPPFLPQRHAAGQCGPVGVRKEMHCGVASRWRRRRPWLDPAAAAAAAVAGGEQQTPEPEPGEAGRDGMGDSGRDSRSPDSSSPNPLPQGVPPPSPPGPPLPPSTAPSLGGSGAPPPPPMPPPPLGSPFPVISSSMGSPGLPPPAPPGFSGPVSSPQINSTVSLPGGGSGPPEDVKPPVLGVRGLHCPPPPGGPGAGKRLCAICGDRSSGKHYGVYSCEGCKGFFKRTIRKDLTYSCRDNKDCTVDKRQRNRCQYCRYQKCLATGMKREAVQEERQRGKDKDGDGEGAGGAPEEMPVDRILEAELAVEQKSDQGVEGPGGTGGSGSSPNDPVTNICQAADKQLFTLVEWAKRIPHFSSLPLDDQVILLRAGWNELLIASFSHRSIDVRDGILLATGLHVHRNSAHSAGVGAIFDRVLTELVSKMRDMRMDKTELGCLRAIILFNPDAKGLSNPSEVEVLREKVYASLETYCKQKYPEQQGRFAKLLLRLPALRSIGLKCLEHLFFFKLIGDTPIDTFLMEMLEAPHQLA
human Thyroid Receptor alpha (THRa1), THRA (gene 7067), sequence (P10827 whole entry, looked up, the tested form may be a part): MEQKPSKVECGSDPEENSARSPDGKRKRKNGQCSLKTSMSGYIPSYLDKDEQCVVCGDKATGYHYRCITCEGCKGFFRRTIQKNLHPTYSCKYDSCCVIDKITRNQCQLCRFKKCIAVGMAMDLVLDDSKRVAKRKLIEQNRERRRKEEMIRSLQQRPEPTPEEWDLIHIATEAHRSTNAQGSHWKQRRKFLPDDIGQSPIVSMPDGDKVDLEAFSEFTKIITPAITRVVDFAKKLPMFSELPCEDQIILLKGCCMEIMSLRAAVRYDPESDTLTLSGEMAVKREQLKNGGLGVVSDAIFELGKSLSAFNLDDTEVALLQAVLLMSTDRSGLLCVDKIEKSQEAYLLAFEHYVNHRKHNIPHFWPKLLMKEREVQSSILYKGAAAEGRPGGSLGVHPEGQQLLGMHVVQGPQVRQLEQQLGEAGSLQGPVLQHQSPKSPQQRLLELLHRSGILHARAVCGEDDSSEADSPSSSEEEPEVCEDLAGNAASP
human RAR-related Orphan Receptor gamma (RORg), RORC (gene 6097), sequence (P51449 whole entry, looked up, the tested form may be a part): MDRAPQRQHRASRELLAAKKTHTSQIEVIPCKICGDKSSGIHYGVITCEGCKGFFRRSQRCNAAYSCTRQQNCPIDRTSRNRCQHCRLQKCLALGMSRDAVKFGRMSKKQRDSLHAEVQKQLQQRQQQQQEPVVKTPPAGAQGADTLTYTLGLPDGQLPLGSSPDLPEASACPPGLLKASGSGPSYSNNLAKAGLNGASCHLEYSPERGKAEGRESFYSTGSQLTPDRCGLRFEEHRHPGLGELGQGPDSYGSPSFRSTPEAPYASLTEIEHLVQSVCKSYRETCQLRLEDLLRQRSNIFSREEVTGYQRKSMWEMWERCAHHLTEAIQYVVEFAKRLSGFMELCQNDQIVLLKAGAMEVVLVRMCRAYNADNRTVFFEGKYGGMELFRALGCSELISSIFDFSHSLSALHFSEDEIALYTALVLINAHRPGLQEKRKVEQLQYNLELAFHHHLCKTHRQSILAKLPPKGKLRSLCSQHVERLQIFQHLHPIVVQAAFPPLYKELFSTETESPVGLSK

CO[C@@H]1[C@H](OC(=O)NC(=O)CCl)CC[C@]2(CO2)[C@H]1[C@@]1(C)O[C@@H]1CC=C(C)C
active: [4] 5.16 µM | [8] 8.98 µM
not listed: [18] | [19] | [20]
inactive: all other assays above

Cc1cc(N=Nc2ccccc2C)ccc1N
active: [6] 10.8 µM | [8] 27.5 µM | [9] 20 µM | [11] 11.1 µM | [13] 39 µM | [18] 29.1 µM | [14] 5.17 µM | [16] 3 µM | [17] 1.95 µM
inactive: [1] | [2] | [3] | [4] | [5] | [7] | [10] | [12] | [15]

O=[N+]([O-])c1ccc(Oc2ccc(Cl)cc2Cl)cc1
active: [4] 20 µM | [6] 27.8 µM | [7] 10.3 µM | [8] 30.5 µM | [9] 20 µM | [11] 31.2 µM | [13] 39 µM
not listed: [19] | [20]
inactive: all other assays above

ClC1=C(Cl)C2(Cl)C3C(Cl)C=CC3C1(Cl)C2(Cl)Cl (configuration not stated)
inactive: [1] | [2] | [12] | [15] | [16]
active: [4] 26.8 µM | [5] 28.6 µM | [6] 30 µM | [7] 24.1 µM | [8] 22.7 µM | [9] 32.7 µM | [19] 35.7 µM | [11] 28.7 µM | [13] 37.3 µM | [18] 28.5 µM | [14] 33.4 µM | [17] 34.7 µM

c1ccc(C2CO2)cc1 (configuration not stated)
not listed: [1] | [2] | [3] | [10]
inactive: all other assays above

Nc1cc(Cl)cc(C(=O)O)c1Cl
not listed: [1] | [2] | [10] | [19]
inactive: all other assays above

Cc1cccc(N)c1N
active: [2] 46.1 µM | [4] 30.3 µM | [8] 25.9 µM
not listed: [10] | [18] | [20]
inactive: all other assays above

Nc1ccc(Cl)cc1N
active: [2] 27.8 µM | [4] 3.48 µM | [8] 5.99 µM | [12] 1.69 µM | [16] 0.785 µM
not listed: [18] | [20]
inactive: all other assays above
